In PubChem BioAssay AID1878 (Sanford-Burnham Center for Chemical Genomics, 2009):
The campaign covered roughly 1,000 compounds. About 200 (20%) were called active. No stated cut-off is given here; in the data, active means inhibition above about 55%; inactive means the rest. Not all results are given here. Potency and affinity values are given separately.

The molecules below were run against Dual specificity protein phosphatase 3 (Homo sapiens) (UniProt P51452) (assay: VHR1 phosphatase inhibitors, biochemical (AID 1878)). Conditions: recombinant VHR phosphatase, fluorogenic substrate; at 13.3 µM; active compounds read high.
Chain of Dual specificity protein phosphatase 3 (Homo sapiens) (P51452 whole entry, looked up): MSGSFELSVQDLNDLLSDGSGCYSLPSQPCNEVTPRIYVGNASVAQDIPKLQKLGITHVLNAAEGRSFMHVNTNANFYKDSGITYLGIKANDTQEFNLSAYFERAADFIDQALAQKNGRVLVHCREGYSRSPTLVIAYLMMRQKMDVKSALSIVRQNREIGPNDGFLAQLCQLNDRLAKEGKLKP

| Structure (SMILES) | inhibition |
| --- | --- |
| CCN(CC)c1ccc(NC(=O)CCNS(=O)(=O)c2ccc3c(c2)CCC(=O)N3)c(C)c1 | -13.1% (inactive) |
| CSc1ncc(C(=O)Nc2ccccc2Cl)c(C)n1 | -1.1% (inactive) |
| CC(C)CCNC(=O)CN(C(=O)CCC(=O)Nc1ccccn1)c1ccc2c(c1)OCCO2 | 5.2% (inactive) |
| Cc1cc2nc(/C=C/c3nc4cc(C)c(C)cc4[nH]3)[nH]c2cc1C | 82.4% (active) |
| O=C(CSc1nc2ccccc2n1CCc1ccccc1)c1ccc(O)c(O)c1 | 98.7% (active) |
| O=C(Nc1ccccc1-c1nnn(CC(=O)N2CCOCC2)n1)c1ccc(F)cc1 | -1.6% (inactive) |
| Oc1ccc(N2CCN(Cc3nc4ccccc4[nH]3)CC2)cc1 | -15.2% (inactive) |
| Nc1c(C(=O)NC2CC2)sc2nc3c(c(-c4ccco4)c12)CC/C3=C/c1ccco1 | 11.4% (inactive) |
| COc1ccccc1NC(=O)C1CCCN(S(=O)(=O)c2ccc3c(c2)CC(C)N3C(C)=O)C1 (stereo unspecified) | 17.3% (inactive) |
| CCCCCCC(=O)Nc1nc(C)c(-c2csc(Nc3cc(OC)ccc3OC)n2)s1 | 11.7% (inactive) |
| CCC(=O)N1CCc2cc(S(=O)(=O)NCCc3ccc(S(N)(=O)=O)cc3)ccc21 | 0.3% (inactive) |
| Cc1ccc(N=C2C(=O)Nc3c(C)cccc32)cc1 | -18.2% (inactive) |
| Cc1[nH]c(=O)[nH]c(=O)c1S(=O)(=O)Nc1ccc(Br)cc1F | 4.3% (inactive) |
| CCOc1ccc2nc(N3CCCC(C(=O)NCCCN4C(C)CCCC4C)C3)sc2c1 (stereo unspecified) | -12.1% (inactive) |
| c1ccc(CCNC2CCCCCC2)cc1 | 14.2% (inactive) |
| Clc1ccc(Cl)c(OCCCCN2CCCCC2)c1 | -4.8% (inactive) |
| Cc1ccc(S(=O)(=O)N(C)C)cc1NC(=O)CN1CCCC1 | -0.5% (inactive) |
| CC1(C)CC(NC(=O)c2cccc(Cl)c2)CC(C)(C)N1 | 2.3% (inactive) |
| O=C(CNCCc1ccccc1)Nc1ccc(C(=O)N2CCCCC2)cc1 | 3.1% (inactive) |
| Cc1ccc(/C=N/N(C)C2=NS(=O)(=O)c3ccccc32)cc1 | 21.9% (inactive) |
| COC(=O)c1ccc(CNC(=O)C2CCC(=O)N(Cc3ccccn3)C2)cc1 (stereo unspecified) | -6% (inactive) |
| Clc1nccnc1N/N=C/c1ccc(Br)cc1 | 1.6% (inactive) |
| CCCCCc1nnc(NC(=O)Cc2ccc([N+](=O)[O-])cc2)s1 | 4.4% (inactive) |
| CC1CCCCN1CC(O)COc1ccc(OCC(O)CN2CCCCC2C)cc1 (stereo unspecified) | -5.3% (inactive) |

| Structure (SMILES) | inhibition |
| --- | --- |
| O=C(CSc1nc2ncccc2[nH]1)NCc1ccco1 | 17.8% (inactive) |
| Cc1ccc(C)c(Nc2ccc3nonc3c2[N+](=O)[O-])c1 | -8.6% (inactive) |
| CCOc1ccc(S(=O)(=O)N2CCOCC2)cc1NC(=O)CSCC(=O)Nc1cccc(C)c1 | -2.1% (inactive) |
| Cc1cc(=O)oc2c3c(cc(OCC(=O)NCC(=O)N[C@H](C(=O)O)C(C)C)c12)OC(C)(C)CC3 | 9.6% (inactive) |
| CC(c1ccccc1)N1CCn2c(nc3cc(NC(=O)NC4CCCCC4)ccc32)C1 (stereo unspecified) | -21.4% (inactive) |
| CCOc1ccc(C(=O)N2CCN(CCc3ccccc3)CC2)cc1OCC | 1.8% (inactive) |
| Cn1c(=O)[nH]c(=O)c2c1nc(N1CCNCC1)n2Cc1ccccc1Cl | 0.7% (inactive) |
| Cc1c(C)c2ccc(O[C@@H]3O[C@H](CO)[C@H](O)[C@H](O)[C@H]3O)c(C)c2oc1=O | -3.5% (inactive) |
| CCOc1cc2[nH]c(=S)n(Cc3ccc(C(=O)NCCN(CC)CC)cc3)c(=O)c2cc1OCC | -9.2% (inactive) |
| O=C1Nc2ccccc2C1=Nc1ccc(F)cc1 | -4.5% (inactive) |
| O=C(CSc1ccc([N+](=O)[O-])cn1)Nc1ccc2c(c1)OCO2 | -8.7% (inactive) |
| COc1ccc(Cl)cc1NC(=O)C/C(C)=N/NC(=O)c1ccc(O)cc1 | -3.4% (inactive) |
| Cn1c(=O)oc2cc(S(=O)(=O)N3CCCC(C(=O)NCc4ccc5c(c4)OCO5)C3)ccc21 (stereo unspecified) | 9.1% (inactive) |
| CC(C)c1ccc(N2C(=NC(=O)C3CCCO3)SC3CS(=O)(=O)CC32)cc1 (stereo unspecified) | 11.9% (inactive) |
| N#Cc1c(N2CCCC(O)C2)nc(N)c2c(N)nc3c(c12)CC(=O)N3C12CC3CC(CC(C3)C1)C2 (stereo unspecified) | -7.9% (inactive) |
| Cc1ccc(NC(=O)CN2C(=O)S/C(=C\c3ccc(-c4cccc(C(=O)O)c4C)o3)C2=O)cc1 | 97.5% (active) |
| CC(=O)N1CCN(c2ccc(NCc3cccc4ccccc34)cc2)CC1 | 3.9% (inactive) |
| Cc1ccc(CN2C(=O)CC(Nc3ccc(N4CCOCC4)cc3)C2=O)cc1 (stereo unspecified) | 1.9% (inactive) |
| CC1CCCC(C)N1/N=C/c1ccc(O)c(O)c1 (stereo unspecified) | 2.9% (inactive) |
| Cc1c(C)n(C)c2ccc(C(=O)NCCCN3CCCCC3C)cc12 (stereo unspecified) | -11% (inactive) |
| O=[N+]([O-])c1ccc(-c2nnc(S)n2-c2ccccc2)cc1 | -5.8% (inactive) |
| COc1ccc(/C=C2\N=C(C)OC2=O)cc1OC | -5.7% (inactive) |
| CC1CCCCN1C(=O)CCC(=O)Nc1nnc(C2CCCCC2)s1 (stereo unspecified) | -7.6% (inactive) |
| CC(=O)/C=C\c1cn(-c2ncc(C(F)(F)F)cc2Cl)c2ccccc12 | -0.4% (inactive) |

| Structure (SMILES) | inhibition |
| --- | --- |
| O=c1[nH]c(=O)c2nc3c4ccccc4c4ccccc4c3nc2[nH]1 | 80.4% (active) |
| O=C1CSC(c2cccc([N+](=O)[O-])c2)N1Cc1ccccc1 (stereo unspecified) | 3.2% (inactive) |
| COc1cc(C(=O)NCC2(c3ccccc3)CCCC2)ccc1OC(C)C | -7.1% (inactive) |
| O=C1CCCN1CCC(=O)N1CCCC(CO)(Cc2ccccc2)C1 (stereo unspecified) | 26.9% (inactive) |
| COc1cc(C(=O)OC2C[C@H]3CC[C@@H](C2)N3C)ccc1O (stereo partly specified) | -1.1% (inactive) |
| COc1ccc(O)c(CN2CCN(CCCc3ccccc3)C(CCO)C2)c1 (stereo unspecified) | -8% (inactive) |
| Nc1cc(=O)[nH]c(SCC(=O)Nc2ccc(Oc3ccccc3)cc2)n1 | -5% (inactive) |
| CC(=O)N/C(=N\c1nc(C)cc(C)n1)Nc1ccc(Cl)cc1Cl | -6.7% (inactive) |
| CCC(=O)Nc1c(-c2ccc(Cl)cc2)c(=O)c2ccccc2n1C | -1.5% (inactive) |
| O=C1CCCN1CCCNC(=S)Nc1ccc(F)cc1 | 48.6% (inactive) |
| Cc1ccc(CNc2ccc(N3CCOCC3)c(Cl)c2)cc1 | 8% (inactive) |
| Cc1ccc2nc(N3CCN(C)CC3)c(C=O)c(=O)n2c1 | 2.4% (inactive) |
| O=C(NCc1ccc(Cl)cc1)Nc1ccc(F)cc1 | 0.7% (inactive) |
| COCCCNC(=O)Cn1cc(/C=C(\C#N)C(=O)NC2CC2)c2ccccc21 | -8.8% (inactive) |
| CCOC(=O)c1ccc(NCCc2ccc(OC)c(OC)c2)c(N)c1 | 33% (inactive) |
| CCN(CC)CCCN(Cc1cc2cc3c(cc2[nH]c1=O)OCO3)C(=S)NCCCN(C)C | -12.7% (inactive) |
| COC(=O)c1ccccc1NC(=O)CCS(=O)(=O)c1ccc(Br)cc1 | 89.7% (active) |
| O=C(Nc1ccnn1C1CCN(C2CCCC2)CC1)c1ccccc1 | -11.4% (inactive) |
| CC(=O)c1ccc(NC(=O)CSc2nc(C)cc(C)c2C(N)=O)cc1 | -9.9% (inactive) |
| O=C(O)C1Nc2c(Cl)cc(Cl)cc2C2C=CCC12 (stereo unspecified) | 89.8% (active) |
| COc1cc(C2Nc3ccccc3NC3=C2C(=O)CC(C)(C)C3)cc(OC)c1OC (stereo unspecified) | -7.9% (inactive) |
| CN(C)c1ccc(NC(=O)CN2C3CCCC2CC(NC(=O)c2ccccc2)C3)cc1 (stereo unspecified) | -12.8% (inactive) |
| CCCN1CCN(CCNC(=O)Nc2cc(C)ccc2C)CC1 | -9.3% (inactive) |
| O=C(Cn1cncn1)N/N=C/c1ccccc1Cl | -4.5% (inactive) |

| Structure (SMILES) | inhibition |
| --- | --- |
| COc1ccc(C(=O)NCc2nnc(SCC(=O)Nc3cc(OC)ccc3OC)o2)cc1 | -6.8% (inactive) |
| CC(C)(C)CC(=O)Nc1ccc(-c2nnc3n2CCCCC3)cc1 | 27.9% (inactive) |
| O=C(O)c1ccc(-n2cccc2/C=C2/SC(=O)N(CC(=O)N3CCCC3)C2=O)cc1 | 96.8% (active) |
| Cc1ccccc1-c1nc(CS(=O)(=O)CC(=O)NCCCN2CC(C)CC(C)C2)c(C)o1 (stereo unspecified) | 28.9% (inactive) |
| COc1ccc(CCN(C)CC(O)COc2ccc(C(C)=O)cc2OC)cc1OC (stereo unspecified) | -11.9% (inactive) |
| Cc1cc(-n2c(SCC(=O)NCCC3=CCCCC3)nc3n[nH]c(C)c3c2=N)ccc1Cl | 15.1% (inactive) |
| CC(=O)c1cccc(CN2CCC(CO)(CCOc3ccccc3)CC2)c1 | -26.7% (inactive) |
| CC(C)(C)CN1CCN(Cc2c[nH]c3ccccc23)CC1CCO (stereo unspecified) | -9.5% (inactive) |
| CCC(=O)N1CCN(c2ccc(NC(=O)c3ccc(N4CCOCC4)c([N+](=O)[O-])c3)cc2)CC1 | -6.9% (inactive) |
| CCN(CC)CCNC(=O)Cn1cnc2sc(C)c(S(=O)(=O)N3CC(C)CC(C)C3)c2c1=O (stereo unspecified) | -8.4% (inactive) |
| O=C(COc1ccc2c(-c3ccccc3)cc(=O)oc2c1)Nc1ccc(CCO)cc1 | 84.8% (active) |
| Cc1ccc(OCCCCN2CCCCC2)c(C)c1 | 5.4% (inactive) |
| CCCC(CCC)C(=O)NC1CCN(Cc2ccccc2)CC1 | -4.1% (inactive) |
| O=C(CSc1n[nH]c(=O)[nH]c1=O)Nc1ccc2c(c1)C(=O)c1ccccc1C2=O | 98% (active) |
| CCOCCn1c2ccccc2c2nc3ccccc3nc21 | -4.2% (inactive) |
| O=C1NN(c2ccccc2)C(=O)/C1=C\c1ccccc1 | 5.2% (inactive) |
| COc1cc(/C=C2/C(=O)N(c3cccc(Br)c3)N=C2C)cc(OC)c1O | 6.8% (inactive) |
| CCOc1ccccc1CN1CCC(n2nccc2NC(=O)C2CCCC2)CC1 | -19.2% (inactive) |
| CCC1C(=O)C(C)(C)C(=O)OC1c1ccc([N+](=O)[O-])cc1 (stereo unspecified) | -5.8% (inactive) |
| Cc1ccc2nc(-c3ccncc3)cc(C(=O)Nc3ccc(OC(F)F)cc3)c2c1 | 69.1% (active) |
| COc1ccc2c(c1)c(=O)oc1c(C)c(OCc3cc(C(=O)O)oc3C)ccc12 | 40.3% (inactive) |
| COc1ccc(Nc2nccc(-c3ccc(C#N)cc3)n2)cc1 | -0.6% (inactive) |
| O=C(COc1ccc(S(=O)(=O)N2CCOCC2)cc1)N1CCN(c2ccccc2)CC1 | 7.2% (inactive) |
| COc1cc(NC(=O)CN2C(=O)COc3ccc(S(=O)(=O)N4CCCCC4)cc32)cc(OC)c1 | -1.8% (inactive) |
